Each structure is given as a SMILES string. About 1,300 (0.36%) of roughly 360,000 compounds were called active. The sample as a whole holds a higher share of actives than the screen did. Unmarked numbers belong to inactive results.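 How the source made its calls: active means corrected activity change at or below -50% at 5 µM; inactive means the rest.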

This note sets out measurements from PubChem BioAssay AID602141 (Sanford-Burnham Center for Chemical Genomics, 2011).

The experiment can be described thus: cytotoxicity in KKLEB CF airway cells, primary screen, cytotoxicity control for CF NF-kB inhibitor project, cell-based, uHTS, fluorescence assay plates (AID 602141). Conditions: KKLEB CF airway cells viability, ATPlite luminescence, overnight; at 5 µM; stronger effect = lower value; cells stimulated with P. aeruginosa culture filtrate.
`O=C(Nc1ccccc1Cl)c1ccccc1S(=O)(=O)c1ccccc1[N+](=O)[O-]`: the activity change (cytotoxicity) is 4.2%.

In the case of `CCc1nc2ccc(C(=O)N3CCC(O)(Cc4ccccc4)CC3)cn2c1N(C)C(=O)Cc1ccccc1`, the activity change (cytotoxicity) was -15.5%. The same measure for `CN(CC(=O)NCCc1ccccn1)S(=O)(=O)c1ccc(Cl)cc1`: 10.8%. As to `COC(=O)C1=C(NC(=O)C(C)(C)C)CCS1`, the activity change (cytotoxicity) was 2.3%. As for `CC(Oc1ccc(F)cc1F)C(=O)/C=C/N(C)C` (configuration not stated), the figure is 4.1%. As for `Cc1ccc(NC(=O)C(c2ccccc2)N2CCN(C(=O)c3ccco3)CC2)cc1` (configuration not stated), the figure is 19.2%; as for `CC1(C(=O)O)CCC(C(=O)Nc2ccc(Cl)c(Cl)c2)C1(C)C` (configuration not stated), 3.1%; as for `O=C(CC(O)(C(F)(F)F)C(F)(F)F)Nc1ccc(Cl)c(Cl)c1`, -59% (active). On to `Cn1ccnc1-c1nnn(-c2ccc(F)cc2)n1`, for which the activity change (cytotoxicity) was -12.5%.

For `O=C(NC(Nc1nc2ccc([N+](=O)[O-])cc2s1)(C(F)(F)F)C(F)(F)F)c1ccccc1`, the activity change (cytotoxicity) is -70.6% (active). `O=C(Nc1cc(S(=O)(=O)N2CCCCC2)ccc1Cl)C1COc2ccccc2O1` (configuration not stated): the activity change (cytotoxicity) was -14%. The same measure for `CC(C)OC(=O)c1ccc(NCc2cc(O)ccc2O)cc1Cl`: -51.3% (active); for `Nc1ncnc2c1ncn2[C@@H]1O[C@H](C(=O)NS(=O)(=O)c2c(Cl)nc3sccn23)[C@@H](O)[C@H]1O`: -8.7%; for `CC(C)C[C@H]1CN=C(Nc2ccccc2)N1CC1CCCCC1`: 3.3%. The same measure for `COc1ccc([C@H]2CC(=O)C=C(/C=C/c3ccccc3)C2)cc1`: 9.7%; for `COc1ccc(C2=NO[C@@H]3C(=O)N(Cc4ccccc4)C(=O)[C@H]23)cc1OC`: -0.3%. The same measure for `O=C(Nc1nnc(SCc2ccccc2Cl)s1)c1cccc([N+](=O)[O-])c1`: -35.3%. With `CCCCC(c1nnnn1CS(=O)(=O)c1ccc(C)cc1)N1CCC(C(N)=O)CC1` (configuration not stated), the activity change (cytotoxicity) was -15%.

For `c1ccc(CSc2ncnc3c2sc2nc(N4CCOCC4)c4c(c23)CCCC4)cc1`, the activity change (cytotoxicity) is -51% (active). The same measure for `Cc1cc(NC(=O)CSc2nc(C(C)C)nc3sc4c(c23)CCC(C)C4)no1` (configuration not stated): -1.3%. The same measure for `CS/C(=C\[N+](=O)[O-])Nc1ccc(C)cc1`: -4.4%; for `O=C(O)CC12CC3CC(C1)CC(n1ncc(NCc4ccc(F)cc4)c(Cl)c1=O)(C3)C2`: -4.6%. The same measure for `CCCSc1nc2sc3c(c2c(=O)n1-c1ccc(OC)cc1)CCN(C)C3`: 6.6%; for `O=S(=O)(O)CCN1CCOCC1`: -2.1%.

For `COCCCNC(=O)C1CC(=O)N(CCc2ccc(F)cc2)C1` (configuration not stated), the activity change (cytotoxicity) was 1.6%. The same measure for `Cc1cc(C)cc(NC(=O)N(C)Cc2ccccc2)c1`: 1.9%; for `O=C(Nc1cccc2ccccc12)c1[nH]c(-c2ccccc2)c2c1C(=O)N(C1CC1)C2=O`: -52.9% (active); for `CCCc1ccc(OCCNC(=O)c2ccccc2Br)cc1`: -6.1%. Turning to `CN(CC(=O)NCC(c1ccccc1)N1CCCC1)S(=O)(=O)c1ccc(Cl)cc1` (configuration not stated), the activity change (cytotoxicity) was 16%. As for `COc1ccc(C(N)c2csc(NC(=O)Nc3cccc(C(F)(F)F)c3)n2)cc1` (configuration not stated), the figure is -18.3%; as for `O=c1c2ccccc2ncn1CCCCOc1ccccc1F`, 5.1%. In the case of `Cc1cc2c(C)nc(N/N=C/c3ccccc3)nc2o1`, the activity change (cytotoxicity) was 16.3%. For `Cc1cccc(C)c1NC1=NC(=S)N(c2ccc(N(C)C)cc2)C1(C)C`, the activity change (cytotoxicity) was -3.7%.

Regarding `Cc1ccc(CS(=O)(=O)c2ncc(Cl)c(C(=O)Nc3nnc(C)s3)n2)cc1`, the activity change (cytotoxicity) was -93.7% (active). As for `C[C@@H]1CN([C@H](C)CO)C(=O)c2cc(NC(=O)NC3CCCCC3)ccc2O[C@H]1CN(C)S(C)(=O)=O`, the activity change (cytotoxicity) is 2.2%. Regarding `COC(=O)C1CCCCN1C(=O)c1ccc(OC2CCN(C(C)=O)CC2)c(OC)c1` (configuration not stated), the activity change (cytotoxicity) was 2.5%.

Take `COc1ccc(CCNC(=O)CN(c2ccccc2)S(C)(=O)=O)cc1OC`: the activity change (cytotoxicity) was 8.4%. As for `C=CCOc1nc2c(c(=O)n(C)c(=O)n2C)n1Cc1ccc(Cl)cc1Cl`, the figure is 9.5%; as for `COc1ccc(CC(=O)Nc2ccc(-c3nnc(-c4ccc(C)cc4)o3)cc2)cc1`, -56.3% (active). The same measure for `COC(=O)c1sc(-c2ccc(C(C)(C)C)cc2)cc1NC(=O)/C=C/C(=O)O`: -51.8% (active); for `CSc1ccc(CNC(=O)c2ccc(NC(=O)C3=CSCCO3)cc2)cc1`: -31.3%. The same measure for `CCN1CCC2(CC1)N=C(c1ccc(F)cc1)C(=S)N2C(=O)c1ccc(C)cc1`: 2.3%; for `O=[N+]([O-])/C=C1\CCCCCN1`: -1.7%.

Turning to `COc1ccc(C(CC(=O)Nc2ccc(C)cc2)NC(=O)C(F)(F)F)cc1` (configuration not stated), the activity change (cytotoxicity) was 6.9%.

As to `CC(C)(C)c1nc2ccccc2c(=O)n1N1C(=O)c2ccccc2C1=O`, the activity change (cytotoxicity) is -12.6%.

`O=C(Nc1ccccc1Cl)/C(Cl)=C(\Cl)S(=O)c1ccccc1` (configuration not stated): the activity change (cytotoxicity) is -100% (active). The same measure for `COc1ccccc1NC(=O)CSc1nnc(CNC(=O)c2ccccc2F)o1`: -0.3%; for `Cc1cccc(NC(=S)N2CCC(O)CC2)c1C`: -5.6%; for `O=C(Nc1cccc(Cl)c1)Nc1ccccc1NS(=O)(=O)c1cccs1`: 13.5%. The same measure for `CCCNC(=O)CCn1cc(-c2ccc(OC)cc2)nc1CCN`: 2.3%; for `CC(=O)Nc1ccc(SCC(=O)NC(=O)c2ccc(Cl)cc2)cc1`: 8%.

Take `CCOc1ccc(-c2cc(C(=O)N/N=C/c3ccc(O)cc3)c3ccccc3n2)cc1`: the activity change (cytotoxicity) was -15.6%.

In the case of `Cc1cccc(C(=O)O)c1[N+](=O)[O-]`, the activity change (cytotoxicity) is 14%. As for `COc1c(C=O)c(CCN(C)C(=O)c2ccc(F)cc2)cc2c1OCO2`, the figure is -9%. The same measure for `CCN1CCN(C(=O)CN(C)S(=O)(=O)c2ccc(OC)cc2)CC1`: 3.4%; for `Fc1ccc(-c2ccc(CNCc3ccccn3)o2)cc1Cl`: 5.4%. Regarding `COc1cccc(NCCC(=O)c2cccc([N+](=O)[O-])c2)c1`, the activity change (cytotoxicity) was 1.2%. `CSc1cccc(NC(=O)CN2C(=O)COc3ccc(S(=O)(=O)N4CCOCC4)cc32)c1`: the activity change (cytotoxicity) is 6.5%. With `COc1cccc2c1C(=O)c1c(O)c3c(c(O)c1C2=O)CC(O)(C(C)=NNC(=O)c1ccc(Cl)c(Cl)c1)CC3OC1CC(N)C(O)C(C)O1` (configuration not stated), the activity change (cytotoxicity) is -53.3% (active).

Regarding `O=C(CCN1C(=O)[C@@H]2Cc3ccccc3CN2C1=O)NCc1ccccc1`, the activity change (cytotoxicity) is -2.4%. As for `CN(CC(=O)NNC(=O)CNC(=O)c1ccccc1Cl)S(=O)(=O)c1ccc(Cl)cc1`, the figure is -61.3% (active); as for `Cc1ccc(CC(=O)Nc2ccc(OC(F)F)c(Cl)c2)cc1C`, 5.1%.

With `COc1ccc(CNc2nnnn2C)cc1`, the activity change (cytotoxicity) is 6.7%.

For `COc1ccc(NC(=O)C2Cc3c(-c4ccc5c(c4)OCO5)ccnc3O2)cn1` (configuration not stated), the activity change (cytotoxicity) was -19.2%. For `COC(=O)c1ccc(S(=O)(=O)NCc2ccccc2)n1C`, the activity change (cytotoxicity) was 9.6%. As for `COc1ccccc1NC(=O)C1CCN(C(=O)c2ccc(C(C)(C)C)cc2)CC1`, the figure is 3.1%. As for `Cc1ccccc1C(CC(=O)c1cccs1)C(C#N)C#N` (configuration not stated), the figure is -51.2% (active). The same measure for `O=C(CCN1CCCCC1)N=Nc1c(O)[nH]c2ccccc12`: -4.3%.

For the compound `C=C(C)C(=O)O[C@H]1C/C(C)=C\C(=O)/C=C(\C)[C@H](O)[C@@H]2OC(=O)C(=C)[C@@H]21`, the activity change (cytotoxicity) is -78.6% (active). The same measure for `CC(=O)c1cc(NC(=O)c2ccccc2)c(=O)oc1/C=C/N(C)C`: -6.9%; for `C[C@H]1CN([C@@H](C)CO)C(=O)CCCn2cc(nn2)CO[C@@H]1CN(C)S(=O)(=O)c1cccc(C#N)c1`: 4.9%; for `CCn1c(SCC(=O)Nc2ccc(Br)cc2)nc2sc3c(c2c1=O)CCN(C)C3`: 9.6%. The same measure for `COc1ccc(-c2cc(C(F)(F)F)nc(S(C)(=O)=O)n2)cc1OC`: -78.4% (active).

As for `c1csc(CN2CCN(Cc3cccs3)C2c2cccs2)c1`, the activity change (cytotoxicity) is 0%. As for `COC(=O)/C=C\C(=O)Nc1cccc([N+](=O)[O-])c1`, the figure is -64.1% (active); as for `CC(=O)NCCn1c(SCC(=O)Nc2ccc(C)cc2)nc2ccccc2c1=O`, 4.4%.

As to `O=[N+]([O-])c1cc(S(=O)(=O)Nc2cccc(Cl)c2)ccc1N=Nc1c(O)[nH]c2ccccc12`, the activity change (cytotoxicity) is -80% (active). The same measure for `C=CCn1c(C2CC(=O)N(c3ccc(C)cc3)C2)nc2ccccc21` (configuration not stated): 1.2%; for `COc1ccc(-c2c(C#Cc3ccsc3)c3cc(-c4ccc(CN5CCOCC5)cc4)ccc3n2C)cc1`: -4.5%; for `O=C(CC1CCCCC1)Nc1c2c(nn1-c1ccc(F)cc1)CS(=O)(=O)C2`: -3.9%. Take `Cc1noc(C)c1C(=O)OC(C)C(=O)Nc1ccc2c(c1)OCO2` (configuration not stated): the activity change (cytotoxicity) was 1.3%. The same measure for `O=C(COC(=O)/C(=C/c1cccs1)c1cccs1)NCc1ccccc1Cl`: 4.5%. Turning to `O=C(NC1=CC(=O)c2ccccc2C1=O)c1ccccc1`, the activity change (cytotoxicity) was -97.9% (active). The same measure for `CCOC(=O)NC(=O)C(=CNc1cccc(OC)c1)C(=O)NC(=O)OCC`: 17.8%. The same measure for `CC(C)N(Cc1nc(-c2ccc3c(c2)OCO3)no1)CC1CCC(=O)N1` (configuration not stated): 7.7%; for `CCNC(=O)C1(C)CCCN(C(=O)c2ccc3ccccc3n2)C1` (configuration not stated): -5.1%; for `O=C(C1CCN(S(=O)(=O)c2ccc(Br)s2)CC1)N1CCN(C2CCCCC2)CC1`: 13.7%. On to `Nc1c(-c2cccc(Cl)c2)cnn1-c1cccc([N+](=O)[O-])c1`, for which the activity change (cytotoxicity) is 4.3%. As for `CN(Cc1ccccc1)S(=O)(=O)c1nnc(NC(=O)c2ccccc2F)s1`, the figure is -8.6%. As for `COc1cc(SC)ccc1C(=O)Nc1nc(C)cs1`, the figure is -88.8% (active); as for `Cc1ccccc1OCC(=O)Nc1nc(C)c(C(=O)N(C)C)s1`, 2.2%; as for `O=C(/C(=N\O)n1cncn1)c1ccc(Br)cc1Br`, -5.9%.
